# Kir21 inh: Kir2.1 (mouse) channel inhibition | P35561 | HEK293-Kir2.1, FluxOR thallium flux fluorescence; stronger effect = lower value | B-score at 10 µM | actives 0.85% (n = 310,000);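 active = fluorescence ratio B-score at or below minus 3 SD of library scores, with starting-brightness B-score within 2 SD, cut at about -4.2 in these data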;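 note: channel flux triggered by added potassium and thallium sulfate stimulus; B-score of peak minus minimum fluorescence over baseline after thallium stimulus; more negative B-score means stronger Kir2.1 block with less thallium influx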
# Target sequence (P35561 whole entry, looked up): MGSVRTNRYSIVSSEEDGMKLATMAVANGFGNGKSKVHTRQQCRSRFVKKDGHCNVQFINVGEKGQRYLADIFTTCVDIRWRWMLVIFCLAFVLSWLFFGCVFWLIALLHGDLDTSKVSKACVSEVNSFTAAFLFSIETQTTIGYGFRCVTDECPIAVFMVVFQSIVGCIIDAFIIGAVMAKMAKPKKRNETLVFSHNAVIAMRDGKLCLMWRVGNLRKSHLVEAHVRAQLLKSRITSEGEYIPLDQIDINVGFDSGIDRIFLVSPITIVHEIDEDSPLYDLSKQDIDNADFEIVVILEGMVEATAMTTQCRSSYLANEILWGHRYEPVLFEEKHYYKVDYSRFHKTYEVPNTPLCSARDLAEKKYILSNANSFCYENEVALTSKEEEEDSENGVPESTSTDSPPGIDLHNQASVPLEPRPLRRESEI
# ANO1 activ: activates or potentiates the mouse TMEM16A chloride channel | AID 623877 | B-score at 10 µM | actives 0.3% (n = 340,000) | HEK293 TMEM16A/YFP-H148Q/I152L, iodide quench fluorescence; stronger effect = lower value;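 active = fluorescence-ratio B-score plate-corrected deviation score at least 3 library SD below zero, with starting fluorescence score within 5 deviations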;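 note: channel opened by trigger with iodide after compound preincubation; score built on the fluorescence ratio of max minus min over baseline; more negative score means more quench and so TMEM16A activation or potentiation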
# GPR7 antag: human neuropeptides B/W receptor 1 antagonism; P48145; inhibition, % at 4.4 µM; GPR7-expressing cells, fluorescence antagonist assay; actives 1.1% (n = 290,000); in the data active = inhibition above about 16%, passing the limit was not always enough;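 note: cells stimulated with the agonist NPW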
# CHT inh: inhibitors of human choline transporter CHT. Q9GZV3. CHT-expressing cells, membrane potential dye, choline response; stronger effect = lower value. B-score at 10 µM. actives 0.86% (n = 310,000);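 active = B-score over 3 SD under the library average, and starting fluorescence ratio not unusually high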;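 note: choline stimulus applied at its EC90 after an EC20 pre-addition; B-score computed on integrated fluorescence ratio after choline addition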
# ANO1 block: blocks the mouse calcium-activated chloride channel TMEM16A; HEK293 TMEM16A/YFP iodide influx fluorescence, ionomycin; actives 1.2% (n = 310,000); Q8BHY3; normalized B-score (activity score, 25-100; higher = stronger inhibition) at 10 µM;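 active = ratio plate-corrected score three or more library SD toward inhibition, starting fluorescence score within five deviations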;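 note: score derived from kinetic fluorescence span divided by baseline fluorescence per well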
# CHT allo act: human CHT allosteric activation. AID 488977. B-score at 10 µM. Q9GZV3. CHT-expressing cells, membrane potential dye, choline EC20; stronger effect = higher value; LV-AA mutant CHT in HEK293 cells. actives 0.49% (n = 310,000);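 active = initial fluorescence not abnormally high and integrated response B-score, plate-corrected, over 3 SD above library mean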
# GPR7 antag cf: confirmation of human GPR7 antagonists. GPR7-expressing cells, calcium fluorescence antagonist mode. actives 52% (n = 2,400). shares compounds with GPR7 antag. inhibition, % at 4.4 µM; in the data active = inhibition above about 24%;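 note: stimulated with the GPR7 agonist NPW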
# MCHR1 antag: counter-screen for GPR7 antagonists: antagonists of human MCHR1 | shares compounds with GPR7 antag | MCHR1-expressing cells, fluorescence antagonist assay | inhibition, % at 4.4 µM | actives 62% (n = 2,400) | AID 2148; in the data active = inhibition above about 22%
# Numbers stand for hits; 0 = inactive; - = no result shown. This is a sample that favours compounds with a hit; in the whole collection about 3.7% have one here.
SMILES,Kir21 inh,ANO1 activ,GPR7 antag,CHT inh,ANO1 block,CHT allo act,GPR7 antag cf,MCHR1 antag
O=C(COc1ccc(Br)cc1CNCCc1ccccc1)NCc1ccccc1,0,0,31,0,0,0,40,54
CCOc1cc(C(N)=O)cc(Cl)c1OCc1ccccc1,0,0,0,0,0,0,-,-
OCCN1CCN(CC/C=C2/c3ccccc3Sc3ccc(Cl)cc32)CC1,-,0,-,0,0,0,-,-
Cn1c(=O)c(=O)n(C)c2cc(S(=O)(=O)N3CC(=O)N(CCc4ccccc4)C(=O)C3)ccc21,0,0,23,0,0,0,0,0
O=C(COC(=O)c1cncc(Br)c1)NCc1cccs1,-,0,-,-,-,-,-,-
Cc1ccc(C(C)C)c(OCC(=O)Nc2ccc(N3CCOCC3)cc2N2CCOCC2)c1,-,0,-,-,-,-,-,-
CCC(CC)Nc1ccc(C(CC(N)=O)NC(=O)Cc2cccc3ccccc23)cc1[N+](=O)[O-] (stereo not given),0,0,0,0,0,0,-,-
Clc1cnc(N/N=C/c2cccs2)c(Cl)c1,0,0,0,0,0,0,-,-
Cc1cc(C)cc(C(=O)Nc2ccc(N3CCN(C(=O)c4ccco4)CC3)cc2)c1,0,0,0,0,0,0,-,-
O=C(Cc1ccccc1)NCC1CCCO1 (stereo not given),0,0,0,0,0,0,-,-
CC1CN(c2ccc([N+](=O)[O-])c(NCCOc3ccc(Cl)cc3)c2)CC(C)N1 (stereo not given),-8,0,38,0,0,0,62,69
Cc1cc(Cl)cc(C)c1OCCNCc1ccccc1,0,0,0,0,0,0,-,-
Cc1cccc(N2C(=O)CC(Sc3nc(C)c4c(n3)CCCC4)C2=O)c1 (stereo not given),0,0,0,0,0,0,-,-
CCOC(=O)c1ccc(NC(=O)c2cc3c(s2)CCC3)cc1,0,0,0,0,0,0,-,-
COc1ccc2oc(C(=O)NC3CCCCC3)c(C)c2c1,0,0,29,0,0,0,0,30
N#CCC(=O)Nc1ccc(C(=O)OCC(=O)N(C2CCCCC2)C2CCCCC2)cc1,0,0,0,0,0,0,-,-
Cc1nnnn1/C(=C\c1ccccc1)C(=O)OCC(=O)Nc1cccc(S(=O)(=O)N(C)C)c1,-,0,-,-,-,-,-,-
Cc1ccccc1OCCNc1cc(N2CC(C)NC(C)C2)ccc1[N+](=O)[O-] (stereo not given),0,0,39,0,0,0,53,67
COc1ccc2[nH]c(CN3CCC(CO)(CCOc4ccccc4)CC3)c(C)c2c1,0,0,0,0,0,0,-,-
COc1cccc(NC(=O)CN2CCN(S(=O)(=O)c3ccc(C(C)C)cc3)CC2)c1,0,0,35,0,0,0,38,29
Cn1cccc1/C=C(/C#N)c1ccc(F)cc1,0,0,26,0,0,0,0,0
Nc1nc(N)nc(-c2ccccc2-c2nc(N)nc(N)n2)n1,0,0,0,0,0,0,0,0
CCN1CCN(Cc2ccc(NC(=O)c3ccc(C)c(NC(=O)C(=O)c4c[nH]c5ccccc45)c3)cc2C(F)(F)F)CC1,0,0,35.9,0,0,0,60.9,74.1
On1onc2c3cc(-c4ccccc4)nc3ccc21,-,0,30,0,0,0,0,67
CC1CCN(C(=O)CSc2nnc(CNC(=O)c3ccc(S(=O)(=O)N(C)C)cc3)o2)CC1,0,0,0,0,0,0,-,-
SMILES,Kir21 inh,ANO1 activ,GPR7 antag,CHT inh,ANO1 block,CHT allo act,GPR7 antag cf,MCHR1 antag
O=C(/C=C/c1cn(CC(O)CN2CCCCC2)c2ccccc12)c1ccccc1 (stereo not given),0,0,0,-,-,-,-,-
CCOC(=O)C1(CCc2ccccc2)CCN(Cc2c(O)cccc2OC)CC1,0,0,0,0,0,0,-,-
CC1(C)CSC(=NCc2ccccc2)N1C(=O)c1cccc([N+](=O)[O-])c1,0,0,71,0,0,0,75,82
CCc1ccc(-n2c(SCC(=O)N3Cc4ccccc4CC3C(=O)O)nnc2-c2ccncc2)cc1 (stereo not given),0,0,21,0,0,0,0,0
COc1cccc(CC(=O)Nc2ccccc2C(=O)N2CCOCC2)c1,0,0,0,0,0,0,-,-
CC(C)n1c(SCC(=O)NC2CC2)nnc1-c1ccco1,0,0,0,0,0,0,-,-
CCOc1cccnc1Sc1ccccc1,0,0,-,0,0,0,-,-
CC(C)(c1ccccc1)c1ccc(OCCN2CCOCC2)cc1,0,0,37,0,0,0,0,0
Cc1ccc(NC(=O)Nc2ccc3c(c2)C(=O)OC3)cc1Cl,0,0,0,0,0,0,-,-
O=C(Nc1cccnc1)c1cc(-c2cccc(Cl)c2)on1,0,0,23.2,0,0,0,0,43.0
Cn1c(=O)c([N+](=O)[O-])c(Cl)c2ccccc21,0,0,26,-,-,-,51,76
O=C(Nc1ccc(OC(F)(F)F)cc1)Nc1cccnc1,0,0,21.8,0,0,0,0,29.8
COc1ccc(CNC(=O)CSc2ncn[nH]2)cc1,0,0,0,0,0,0,-,-
CCOC(=O)/C(=C\C=C1/Sc2ccccc2N1CC)C(C)=O,0,0,27.8,0,0,0,0,36.0
O=C(Nc1ccccc1)OCCOc1ccc(Cl)cc1Cl,-,0,-,-,-,-,-,-
CC1CCN(CC(O)COC2CC(C)CCC2C(C)C)CC1 (stereo not given),0,0,23.4,0,0,0,0,0
CCOC(=O)C1CCN(C(=O)C(C)c2ccc([N+](=O)[O-])cc2)CC1 (stereo not given),0,0,0,0,0,0,-,-
CCOC(=O)C1(Cc2ccccc2C)CCCN(C(=O)c2sccc2C)C1 (stereo not given),0,0,43,0,0,0,0,48
COc1ccc(C2C(Oc3ccccc3C)C(=O)N2Cc2ccc(F)cc2)cc1OC (stereo not given),0,0,27.9,0,0,0,0,0
O=C(CN1CCN(S(=O)(=O)c2ccc(Br)cc2)CC1)Nc1ccc(F)cc1,0,0,30,0,0,0,39,26
COc1ccc2cc(C(=O)NCc3ccccc3)c(=O)oc2c1,0,0,34.3,0,0,0,0,0
CCCCN(C(=O)c1ccccc1OCc1ccc(F)cc1)c1c(N)n(CC(C)C)c(=O)[nH]c1=O,0,0,0,0,0,0,-,-
O=S(=O)(NC1CCCC1)c1ccc(S(=O)(=O)NC2CCCC2)cc1,0,-,43.4,0,0,0,51.1,33.2
Cc1cc(NC(=O)COC(=O)c2oc3c(Cl)cccc3c2C)no1,0,0,27.1,0,0,0,0,36.6
FC(F)(F)c1cccc(NC(=S)NNC(=S)Nc2ccc(Cl)cc2)c1,0,-,0,0,0,0,-,-

# Source: PubChem BioAssay
